Test results as given in the supplement of paper PMC10849652.
The full data set covers some 7,900 targets. This sample favours those with a hit. About 0.6% of all pairs of compound and target were hits. A number with no mark means an inactive call.

compound: Cc1sc2c(c1C)C(c1ccc(Cl)cc1)=N[C@@H](CC(=O)OC(C)(C)C)c1nnc(C)n1-2; assay: log2 fold change, soluble protein after heating vs DMSO (PISA); higher = thermal stabilisation; K562 cells, 10 uM, 30 min; active = over 0.2 and 3.5 SD of the protein, either way, in both replicates (recomputed)
Method in brief: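 K562 cells at 2×10^6 cells/mL were given 10 μM compound for 30 min. Aliquots then went through 3 min of heating across 48°C-58°C, were pooled, and were extracted in PBS with 0.5% NP-40 at 4°C, and the supernatant after 21,000xg for 90 min was quantified by TMTpro 16plex LC-MS/MS with channel sums equalised. Thermal stability relative to control samples, from duplicates, is given as log2 fold change.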

Sequence of UniProt Q15629 (Q15629 whole entry, looked up): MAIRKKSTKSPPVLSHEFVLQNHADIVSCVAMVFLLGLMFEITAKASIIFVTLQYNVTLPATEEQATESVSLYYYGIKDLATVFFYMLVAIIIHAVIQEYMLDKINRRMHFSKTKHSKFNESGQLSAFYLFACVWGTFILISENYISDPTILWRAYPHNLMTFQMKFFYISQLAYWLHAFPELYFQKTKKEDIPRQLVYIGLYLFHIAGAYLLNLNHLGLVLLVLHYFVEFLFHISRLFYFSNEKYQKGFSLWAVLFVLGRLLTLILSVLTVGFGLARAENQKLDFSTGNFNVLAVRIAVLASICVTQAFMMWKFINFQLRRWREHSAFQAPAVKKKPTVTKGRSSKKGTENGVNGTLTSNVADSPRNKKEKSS
Sequence of UniProt Q9BQB6 (Q9BQB6 whole entry, looked up): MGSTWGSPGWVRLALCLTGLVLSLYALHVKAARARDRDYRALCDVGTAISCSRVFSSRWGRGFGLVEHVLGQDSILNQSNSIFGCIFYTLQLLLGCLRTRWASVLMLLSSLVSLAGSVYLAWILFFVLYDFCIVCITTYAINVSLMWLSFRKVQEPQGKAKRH
Sequence of UniProt P13010 (P13010 whole entry, looked up): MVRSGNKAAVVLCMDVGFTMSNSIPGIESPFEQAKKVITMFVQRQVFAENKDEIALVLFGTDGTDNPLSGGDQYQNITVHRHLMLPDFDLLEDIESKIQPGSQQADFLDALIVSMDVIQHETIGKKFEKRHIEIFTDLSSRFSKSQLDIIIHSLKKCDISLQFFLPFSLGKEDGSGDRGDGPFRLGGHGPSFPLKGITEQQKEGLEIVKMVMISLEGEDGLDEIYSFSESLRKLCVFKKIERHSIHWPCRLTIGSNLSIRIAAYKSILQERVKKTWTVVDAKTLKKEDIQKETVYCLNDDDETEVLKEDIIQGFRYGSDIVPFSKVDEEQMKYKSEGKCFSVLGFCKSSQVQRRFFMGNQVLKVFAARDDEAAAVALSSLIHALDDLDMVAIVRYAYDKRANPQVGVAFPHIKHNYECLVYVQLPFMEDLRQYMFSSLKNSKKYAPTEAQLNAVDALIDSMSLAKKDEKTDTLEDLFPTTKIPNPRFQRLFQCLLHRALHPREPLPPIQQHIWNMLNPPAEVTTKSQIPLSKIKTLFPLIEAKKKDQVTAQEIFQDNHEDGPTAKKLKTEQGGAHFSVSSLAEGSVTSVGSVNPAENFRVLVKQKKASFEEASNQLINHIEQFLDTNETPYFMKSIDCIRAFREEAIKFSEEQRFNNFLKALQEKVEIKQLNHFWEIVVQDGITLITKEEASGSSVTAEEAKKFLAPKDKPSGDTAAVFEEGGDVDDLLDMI
Sequence of UniProt P49754 (P49754 whole entry, looked up): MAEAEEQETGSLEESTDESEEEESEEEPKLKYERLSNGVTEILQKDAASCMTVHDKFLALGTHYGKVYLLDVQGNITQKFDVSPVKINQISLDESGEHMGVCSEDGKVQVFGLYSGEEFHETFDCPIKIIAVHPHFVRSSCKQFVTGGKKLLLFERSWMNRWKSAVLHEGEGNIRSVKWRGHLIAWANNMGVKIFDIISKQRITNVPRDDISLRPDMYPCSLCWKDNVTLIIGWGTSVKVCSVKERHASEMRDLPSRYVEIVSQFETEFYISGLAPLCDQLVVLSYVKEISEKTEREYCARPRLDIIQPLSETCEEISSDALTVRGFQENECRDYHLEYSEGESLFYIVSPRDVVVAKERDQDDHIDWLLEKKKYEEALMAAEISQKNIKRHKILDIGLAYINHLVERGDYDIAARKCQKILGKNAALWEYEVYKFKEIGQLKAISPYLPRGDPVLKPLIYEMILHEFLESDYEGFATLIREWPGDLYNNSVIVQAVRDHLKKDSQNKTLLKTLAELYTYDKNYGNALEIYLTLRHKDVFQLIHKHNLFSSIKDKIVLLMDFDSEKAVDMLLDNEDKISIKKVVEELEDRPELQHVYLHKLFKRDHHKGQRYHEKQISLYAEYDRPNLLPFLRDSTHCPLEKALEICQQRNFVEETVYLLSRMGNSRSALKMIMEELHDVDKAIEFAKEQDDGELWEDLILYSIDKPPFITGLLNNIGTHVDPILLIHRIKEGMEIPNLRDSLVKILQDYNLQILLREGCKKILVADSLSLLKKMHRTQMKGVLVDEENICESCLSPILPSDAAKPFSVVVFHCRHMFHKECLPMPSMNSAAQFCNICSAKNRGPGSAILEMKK
Sequence of UniProt Q9UK41 (Q9UK41 whole entry, looked up): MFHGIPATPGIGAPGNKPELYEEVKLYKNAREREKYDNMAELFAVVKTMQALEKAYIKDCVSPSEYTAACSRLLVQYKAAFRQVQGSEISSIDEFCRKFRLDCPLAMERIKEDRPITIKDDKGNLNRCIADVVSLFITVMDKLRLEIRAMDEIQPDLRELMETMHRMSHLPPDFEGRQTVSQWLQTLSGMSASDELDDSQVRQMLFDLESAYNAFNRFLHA
Sequence of UniProt P51809 (P51809 whole entry, looked up): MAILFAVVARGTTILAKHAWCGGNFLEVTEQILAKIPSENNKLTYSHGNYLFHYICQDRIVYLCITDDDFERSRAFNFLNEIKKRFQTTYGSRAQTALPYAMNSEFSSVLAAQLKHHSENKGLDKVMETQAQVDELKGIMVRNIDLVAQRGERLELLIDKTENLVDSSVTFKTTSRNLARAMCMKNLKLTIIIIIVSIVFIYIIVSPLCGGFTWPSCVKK
Sequence of UniProt Q7L0Y3 (Q7L0Y3 whole entry, looked up): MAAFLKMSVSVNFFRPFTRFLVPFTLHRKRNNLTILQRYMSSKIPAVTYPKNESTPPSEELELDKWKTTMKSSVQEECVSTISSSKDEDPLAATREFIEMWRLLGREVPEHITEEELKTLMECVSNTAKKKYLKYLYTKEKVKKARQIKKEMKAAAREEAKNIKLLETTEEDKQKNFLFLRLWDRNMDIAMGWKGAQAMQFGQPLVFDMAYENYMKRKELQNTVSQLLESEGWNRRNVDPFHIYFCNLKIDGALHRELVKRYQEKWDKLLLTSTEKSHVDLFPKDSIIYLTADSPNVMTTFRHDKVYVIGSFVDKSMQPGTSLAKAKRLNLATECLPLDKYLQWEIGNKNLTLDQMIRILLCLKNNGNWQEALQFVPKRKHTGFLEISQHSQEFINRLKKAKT
Sequence of UniProt Q9Y5Z9 (Q9Y5Z9 whole entry, looked up): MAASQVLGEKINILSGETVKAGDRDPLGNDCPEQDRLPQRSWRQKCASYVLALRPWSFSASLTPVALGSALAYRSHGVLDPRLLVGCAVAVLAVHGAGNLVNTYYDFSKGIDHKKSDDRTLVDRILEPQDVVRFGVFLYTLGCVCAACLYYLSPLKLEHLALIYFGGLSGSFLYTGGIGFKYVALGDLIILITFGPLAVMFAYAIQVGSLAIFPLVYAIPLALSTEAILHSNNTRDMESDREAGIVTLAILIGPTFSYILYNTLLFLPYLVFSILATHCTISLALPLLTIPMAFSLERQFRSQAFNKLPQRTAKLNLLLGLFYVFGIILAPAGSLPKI
Sequence of UniProt A5PLN9 (A5PLN9 whole entry, looked up): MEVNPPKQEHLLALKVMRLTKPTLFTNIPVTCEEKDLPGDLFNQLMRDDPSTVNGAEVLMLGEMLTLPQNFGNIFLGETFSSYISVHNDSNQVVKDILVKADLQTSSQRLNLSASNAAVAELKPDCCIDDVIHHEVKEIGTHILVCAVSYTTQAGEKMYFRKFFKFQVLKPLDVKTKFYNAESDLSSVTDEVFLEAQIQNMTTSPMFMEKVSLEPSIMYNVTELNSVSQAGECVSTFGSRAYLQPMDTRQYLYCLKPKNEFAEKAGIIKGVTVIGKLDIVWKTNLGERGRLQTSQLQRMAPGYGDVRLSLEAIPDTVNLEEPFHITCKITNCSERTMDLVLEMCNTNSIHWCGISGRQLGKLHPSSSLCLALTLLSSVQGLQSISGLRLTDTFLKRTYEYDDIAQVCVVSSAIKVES
Sequence of UniProt Q9HCN3 (Q9HCN3 whole entry, looked up): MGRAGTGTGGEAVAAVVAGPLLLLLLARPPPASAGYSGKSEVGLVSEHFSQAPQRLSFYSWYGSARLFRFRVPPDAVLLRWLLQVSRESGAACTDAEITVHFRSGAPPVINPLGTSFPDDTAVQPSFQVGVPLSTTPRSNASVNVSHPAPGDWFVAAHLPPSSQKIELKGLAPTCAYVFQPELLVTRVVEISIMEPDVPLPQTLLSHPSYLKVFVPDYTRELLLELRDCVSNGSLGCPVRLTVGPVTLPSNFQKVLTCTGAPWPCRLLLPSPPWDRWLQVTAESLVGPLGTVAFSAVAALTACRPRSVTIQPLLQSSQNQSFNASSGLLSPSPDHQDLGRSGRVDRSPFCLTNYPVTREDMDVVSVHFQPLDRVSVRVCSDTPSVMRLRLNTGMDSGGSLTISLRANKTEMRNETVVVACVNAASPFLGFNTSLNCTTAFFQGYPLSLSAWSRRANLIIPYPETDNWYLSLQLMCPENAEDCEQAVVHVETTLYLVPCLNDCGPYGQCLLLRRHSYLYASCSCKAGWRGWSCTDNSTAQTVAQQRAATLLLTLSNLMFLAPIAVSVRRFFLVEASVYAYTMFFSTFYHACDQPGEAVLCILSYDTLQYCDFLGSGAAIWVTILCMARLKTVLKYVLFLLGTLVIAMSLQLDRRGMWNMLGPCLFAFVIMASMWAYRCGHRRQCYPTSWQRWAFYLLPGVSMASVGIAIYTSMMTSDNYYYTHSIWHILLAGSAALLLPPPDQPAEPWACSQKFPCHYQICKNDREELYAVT
Sequence of UniProt A0PJW6 (A0PJW6 whole entry, looked up): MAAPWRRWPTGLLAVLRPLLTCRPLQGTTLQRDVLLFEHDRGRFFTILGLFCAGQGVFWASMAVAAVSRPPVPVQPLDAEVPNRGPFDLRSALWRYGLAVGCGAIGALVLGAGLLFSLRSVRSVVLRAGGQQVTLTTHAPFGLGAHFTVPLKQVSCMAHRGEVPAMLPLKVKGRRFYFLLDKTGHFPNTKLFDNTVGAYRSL

| Target | log2 fold change |
| --- | --- |
| TMEM8A (UniProt Q9HCN3) | 0.038 |
| VPS41 (UniProt P49754) | -0.017 |
| VPS28 (UniProt Q9UK41) | 0.011 |
| VPS35L (UniProt Q7Z3J2) | -0.024 |
| USP7 (UniProt Q93009) | -0.01 |
| WDR11 (UniProt Q9BZH6) | 0.05 |
| VAMP7 (UniProt P51809) | -0.047 |
| TRAPPC13 isoform 5 (UniProt A5PLN9) | -0.013 |
| UBC (UniProt P0CG48) | -0.019 |
| UBE2Q1 (UniProt Q7Z7E8) | -0.001 |
| TOP2A isoform 4 (UniProt P11388) | 0.252 |
| TMEM106B (UniProt Q9NUM4) | -0.097 |
| TMEM223 (UniProt A0PJW6) | 0.03 |
| TRAM1 (UniProt Q15629) | 0.049 |
| TNFRSF8 (UniProt P28908) | -0.04 |
| TRMT10C (UniProt Q7L0Y3) | 0.005 |
| TXNL1 (UniProt O43396) | -0.01 |
| VPS18 (UniProt Q9P253) | -0.03 |
| XRCC5 (UniProt P13010) | 0 |
| VKORC1 (UniProt Q9BQB6) | -0.183 |
| UBIAD1 (UniProt Q9Y5Z9) | -0.074 |
| TMEM164 (UniProt Q5U3C3) | -0.22 |
| VPS16 (UniProt Q9H269) | -0.021 |
